Assay results published in PubChem BioAssay AID463173 (ICCB-Longwood Screening Facility, Harvard Medical School, 2010).
In all, about 52,000 compounds went through this assay and about 4,300 (8.3%) were called active. The full list was thinned out, with actives kept by preference. Unmarked numbers belong to inactive results. Cut-off read from the data, not from the text of the source: active = survival mostly below about 52% (no sharp cut-off); inactive = mostly above about 56%.

What follows are compounds tested on DeltatarO mutant (assay: growth inhibition of S. aureus wild type versus tarO mutant, primary screen, teichoic acid synthesis inhibitors, RN4220, OD600 (AID 463173)). Conditions: OD600, 18 h, hits give low values, screened at 18.75 µg/mL (by protocol).

Compound	survival
CCc1ccccc1NC(=O)N1CCN(c2cc(-c3noc(C)n3)ccc2C)CC1	134%
Cc1c(Cl)cccc1NC(=O)CN1C(=O)COc2ccc(S(=O)(=O)Nc3ccccc3)cc21	60%
CCc1ccccc1NC(=O)C(=O)NCC(c1cccnc1)N1CCc2ccccc21 (stereo not drawn)	58%
O=C(CCCSc1nc(-c2ccco2)cc(C(F)(F)F)n1)NC1CCCCC1	86%
COc1ccc(CNC(=O)c2cc(-c3ccc(OC)cc3)on2)cc1	210%
CCCCOC(=O)c1ccc(NS(=O)(=O)c2c(C)nc3scc(C)n3c2=O)cc1	43% (active)
O=S(=O)(NC1CCc2ccccc21)c1ccc(S(=O)(=O)N2CCCC2)cc1 (stereo not drawn)	82%
Cc1ccc(C(=O)Nc2ccc3oc(-c4cccnc4)nc3c2)cc1	83%
COC(=O)c1ccc(OC)c(CN2CCCN(Cc3ccc(C)cc3)S2(=O)=O)c1	20% (active)
CCSc1nc(-c2ccccc2F)nc2c1Cc1c(CO)cnc(C)c1O2	52% (active)
CN(C)c1ccc(-c2nc(-c3ccccn3)no2)cc1[N+](=O)[O-]	42% (active)
CN1CC(=O)N(CC(=O)Nc2ccc(Cl)c(C(F)(F)F)c2)c2ccccc2C1=O	85%
CC1Oc2ccccc2N(CC(=O)NCC2CCCO2)C1=O (stereo not drawn)	83%
O=C(CN1CCC(n2nnc3ccccc32)CC1)N(C1CCCCC1)C1CCCCC1	100%
Cc1ccc(C(=O)N2CCCCC2)cc1NC(=O)c1nsc2ccccc12	-4% (active)
O=C(CN1C(=O)CCn2nc(-c3ccccc3)cc21)NCc1ccccc1	106%
Cc1cc(C)c2c(n1)SCCN2C(=O)Nc1ccc(C(=O)Nc2cc(Cl)ccc2C)cc1	97%
COc1ccc(C(=O)Oc2c(Sc3ccc(Cl)cc3)c(C)nn2C(C)(C)C)cc1OC	56%
COc1ccccc1Nc1nn2c(=O)c3ccc(C(=O)N4CCCCC4)cc3nc2s1	71%
Cc1ccc(CCNC(=O)c2cc3cc4cc(C)ccc4nc3s2)cc1	46% (active)
COc1ccc(Cl)cc1NC(=O)N1CCC(CN2CCCCCC2)CC1	79%
COc1ccc(OCc2nc3ccccc3n2Cc2ccc(C(C)(C)C)cc2)cc1	-9% (active)
CCCCN1C(=O)C(O)(CC(=O)c2ccc(CC)cc2)c2cc(Br)ccc21 (stereo not drawn)	32% (active)

Compound	survival
CCc1cccc(CC)c1NS(=O)(=O)c1ccc2c(c1)CCN2C(=O)C1CC1	90%
CC(CCc1ccccc1)NC(=O)Cn1ncc2c3ccccc3n(Cc3ccccc3)c2c1=O (stereo not drawn)	81%
COc1ccc(C(=O)N2CCC(C(=O)Nc3ccc(Cl)cc3)CC2)cc1	127%
Cc1nn2c(=O)cc(COC(=O)COc3ccc(F)cc3)nc2s1	94%
CC(C)(C)OC(=O)N1CCC(c2c(C(=O)NCc3ccccn3)cnn2-c2ccccc2Cl)CC1	-4% (active)
CC(=O)N1CCc2cc(Br)cc(S(=O)(=O)CCC(=O)N3CCN(c4ccccc4Cl)CC3)c21	61%
Cc1c(Cl)cccc1NC(=O)Nc1nnc(N2CCCCCC2)s1	84%
CC1(C)CC(=O)c2cc(C(=O)Nc3ccc(Br)cc3)c(=O)n(-c3ccc(Cl)cc3)c2C1	42% (active)
COc1ccc(CC(=O)NC2CC(=O)N(c3ccc(C)c(C)c3)C2)cc1OC (stereo not drawn)	63%
COC(=O)c1ccc(Nc2nc(-c3ccccc3Cl)nc3ccccc23)cc1	21% (active)
CC(NC1=NCCN1)C(=O)O (stereo not drawn)	97%
CN(C(=O)C1CCCN(c2ncnc3c2nc2n3CCCCC2)C1)c1ccccc1F (stereo not drawn)	81%
CCOC(=O)c1cnc2ccc(OCC)cc2c1Nc1cc(Cl)c(OC)cc1OC	51% (active)
Cc1ccc(NC(=O)c2oc3ccc(S(=O)(=O)N(C)C4CCCCC4)cc3c2C)c(C)c1	73%
NS(=O)(=O)c1ccc(NC(=O)C2CCCO2)cc1 (stereo not drawn)	95%
Cc1cc(Nc2cccc(Cl)c2C)n2nc(Cc3ccccc3)nc2n1	49% (active)
COc1cc(OC)c(NC(=O)C(NS(=O)(=O)c2cccc3nsnc23)c2ccccc2)cc1Cl (stereo not drawn)	60%
CC(=O)Nc1ccc(NC(=O)C(NC(=O)C2CCC(C)CC2)C(C)C)cc1 (stereo not drawn)	128%
O=C(COc1ccc2oc3c(c2c1)CCCC3)Nc1ccc(Cl)cc1	85%
Cc1ccccc1NC(=O)c1c(NC(=O)c2ccccc2F)sc2c1CCC(C)C2 (stereo not drawn)	63%
CCN(c1ccc(C)cc1C)S(=O)(=O)c1nnc(NC(=O)CC(C)C)s1	75%
CC(=O)c1ccc(NC(=O)C(Cc2ccccc2)NS(=O)(=O)c2ccc3c(c2)CCC(=O)N3)cc1 (stereo not drawn)	84%
CCN1CCN(C(c2ccccc2Cl)c2sc3nc(-c4ccco4)nn3c2O)CC1 (stereo not drawn)	92%

Compound	survival
O=C(CCCCn1c(=O)c2ccccc2n(Cc2ccc(Cl)cc2)c1=O)NCc1ccccc1Cl	97%
CCN1c2ccccc2-c2nc(SCC(=O)Nc3cccc(C)c3C)ncc2S1(=O)=O	101%
CC(=O)N1CCc2c(sc3c2c(=O)n(CCc2ccccc2)c(=O)n3CC(=O)Nc2ccccc2F)C1	55%
COCCn1c(COc2ccc(Cl)cc2)nnc1SCC(=O)OC	96%
Cc1ccc(-n2cc(C(=O)Oc3cccc(C)c3)c3ccccc3c2=O)cc1	69%
CCOC(=O)c1cnc2c(C)cc(C)cc2c1NCCc1ccc(OC)c(OC)c1	66%
CCn1c(NC(C)=O)nc2ccccc21	85%
COc1ccc(C(C#N)N2N=C(C)CC2c2ccccc2)cc1OC (stereo not drawn)	108%
CCOC(=O)c1[nH]c(C)c(C(=O)NCc2ccc(F)cc2)c1C	79%
Cc1ccc(NC(=O)c2sc3nc(-c4ccc(F)cc4)cn3c2C)c(C)c1	81%
Cc1ccccc1OCC(O)Cn1c(=N)n(CCN2CCCCC2)c2ccccc21 (stereo not drawn)	71%
CCCCN(CC)CCCNC(=O)c1cc2c(-c3ccc(OC)c(OC)c3)nn(C)c2s1	140%
CCOC(=O)c1oc2c(c1C)-c1nn(Cc3cccc(Cl)c3)cc1CC2	53%
Cc1noc2ncnc(N3CCCC(C(=O)NCCC(C)C)C3)c12 (stereo not drawn)	88%
O=C(COc1ccc(F)cc1)Nc1ccc2nc(SCC(=O)N3CCCC3)sc2c1	91%
COc1ccccc1CNC(=O)CSc1nc2nc(C)c(Cc3ccccc3C)c(C)n2n1	118%
Cc1cc(S(=O)(=O)Nc2ccc3oc4c(c3c2)CCCC4)ccc1Cl	41% (active)
CCOc1ccc(NC(=O)c2oc3ccccc3c2NC(=O)COc2cccc(OC)c2)cc1	78%
COC(=O)c1sccc1S(=O)(=O)N(CC(=O)Nc1c(C)cccc1C)c1ccc(C)c(C)c1	94%
COc1ccccc1-c1cc(C(=O)N2CCN(c3ccccc3)CC2)no1	-15% (active)
CCOC(=O)c1c(S(=O)(=O)N2CCCC(C(=O)Nc3cc(C)ccn3)C2)c(C)n(C)c1C (stereo not drawn)	83%
CCOCCCNC(=O)C(c1ccccc1)N1Cc2ccccc2C1=O (stereo not drawn)	96%
